Screening results from PubChem BioAssay.
The list is not random: actives were taken first. Their share in the collection is about 6.2%.
AI-2 QS modul: modulates the Vibrio harveyi AI-2 quorum sensing system; Vibrio harveyi JMH597 AI-2 luminescence/OD600 ratio, 9 h; stronger effect = lower value; strain lacks LuxN and CqsS sensors; 0 = neutral-control median; activity change, % at 7.5 µM; 300,000 compounds, 0.4% hits; AID 2094; in the data active = activity change below about -75%, passing the limit was not always enough;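 note: luminescence divided by OD600 gain over 9 h not by final OD600 alone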
NTR1 agonist: activates human neurotensin receptor 1; P30989; NTR1-U2OS beta-arrestin-GFP spot imaging, agonist mode; activation, % at 20 µM; 330,000 compounds, 0.17% hits; AID 493036;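 active = activation at or above 40% of the spot to cytoplasm intensity ratio, with at least 20 cells analyzed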
Target sequence (P30989 whole entry, looked up): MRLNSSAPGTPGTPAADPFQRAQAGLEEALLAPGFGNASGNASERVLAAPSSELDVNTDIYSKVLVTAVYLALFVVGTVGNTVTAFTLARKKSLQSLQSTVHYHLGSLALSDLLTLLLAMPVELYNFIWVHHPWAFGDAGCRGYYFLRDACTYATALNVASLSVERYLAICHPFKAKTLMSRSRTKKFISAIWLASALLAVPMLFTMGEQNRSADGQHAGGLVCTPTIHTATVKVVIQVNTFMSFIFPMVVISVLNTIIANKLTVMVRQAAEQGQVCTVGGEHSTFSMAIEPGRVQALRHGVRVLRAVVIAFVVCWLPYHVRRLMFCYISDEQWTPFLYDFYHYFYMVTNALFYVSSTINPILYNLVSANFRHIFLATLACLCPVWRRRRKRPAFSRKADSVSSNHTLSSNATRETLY
NR3A LBD binder: NR3A (human) ligand-binding domain modulation | NR3A LBD differential scanning fluorimetry, Tm shift; 0% = protein alone, 100% = glycine-bound protein | Tm shift relative to glycine control, % at 25 µM | 340,000 compounds, 2.5% hits;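 active = melting temperature shift of at least 10% of the positive control shift, at one fixed dose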
Cardio protect: myocardial damage modulation in H9c2 cells; H9c2 cardiomyocytes, H2O2 injury protection, ATPLite, 2 h; protection from H2O2 cell death, % at 20 µM; 360,000 compounds, 0.63% hits; AID 588492;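 active = compounds giving at least 50% protection of heart cells from peroxide-induced death in the single-dose screen, raw or plate-pattern-corrected value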
SUMO Mot1 rescue: SUMOylation pathway inhibition by Mot1-301 growth rescue | S. cerevisiae Mot1-301 growth rescue, ATP luminescence, 38.5C; percent above DMSO median, 100 means doubled | growth rescue, % at 18.8 µM | 320,000 compounds, 1% hits | AID 2716;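 active = every valid replicate shows activation above 250% relative to neutral control wells; inactive = the rest, any valid replicate at or below 250%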
AHR act: activators of human aryl hydrocarbon receptor | activation, % at 5 µM | 320,000 compounds, 2.5% hits | P35869 | AHR-responsive luciferase reporter cells, luminescence; in the data active = activation above about 47%
Mot1 SUMO dose: SUMO pathway inhibitors in yeast Mot1-301 growth; shares compounds with SUMO Mot1 rescue; S. cerevisiae Mot1-301 galactose growth, ATP luminescence, 24 h; -100 = growth of slx-deleted rescue strain; growth activity, percent, % at 42 µM; 2,300 tested, under 10 active; AID 493004;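 active = Signal drops as the depositor expects, and the fitted half-maximal dose is no more than ten times the top valid tested dose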;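 note: more negative values mean stronger growth rescue toward the control strain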
Each line names hits and unclear results; the compound was inactive in the other large screens (follow-up assays come after a bar, where shown).

CC1CN(CCCOc2ccc([N+](=O)[O-])cc2)CC(C)O1 (stereo not given)	SUMO Mot1 rescue 463 | Mot1 SUMO dose inactive
COC(=O)Cn1c(CN2CCN(C(=O)c3ccco3)CC2)nc2c1c(=O)n(C)c(=O)n2C	none
COc1ccc(C(=O)Oc2cccc3cccnc23)cc1[N+](=O)[O-]	none
C=C(C)Cc1c(C)c(C#N)c2[nH]c3ccccc3n2c1=O	SUMO Mot1 rescue 690 | Mot1 SUMO dose inactive
CC(C)[C@H](NC(=O)C1(c2ccccc2)CCN(C(=O)OC(C)(C)C)CC1)C(=O)O	SUMO Mot1 rescue 607 | Mot1 SUMO dose inactive
Cc1nnc(SCC(=O)NC(C)(C)C)n1NCc1ccc(Cl)cc1	SUMO Mot1 rescue 785 | Mot1 SUMO dose inactive
COc1cc(C(=O)NCCOc2cc(C)cc(C)c2)cc(OC)c1OC	SUMO Mot1 rescue 631 | Mot1 SUMO dose inactive
N#CCCN(Cc1cccnc1)C(=O)Nc1cccc(Cl)c1	SUMO Mot1 rescue active | Mot1 SUMO dose inactive
CCCNC(=O)C(Cc1ccccc1F)NC(=O)c1ccc(C#N)cc1 (stereo not given)	none (no result: AI-2 QS modul)
CCOc1ccc(NC(=O)Nc2c(C)n(C)n(-c3ccccc3)c2=O)cc1	none
COCC(C)n1c(-c2ccc3c(c2)NC(=O)CO3)csc1=Nc1ccc(OC(F)F)cc1 (stereo not given)	SUMO Mot1 rescue 532 | Mot1 SUMO dose inactive
Cc1ccc2c(c1)C(=O)N1[C@H]3c4ccccc4OC[C@@H]3[C@H](c3ccccc3)[C@]1(C)C(=O)N2	SUMO Mot1 rescue active (no result: AI-2 QS modul) | Mot1 SUMO dose inactive
CCc1cccc(NC(=O)CCCn2c(=O)[nH]c3ccsc3c2=O)c1	none
Cc1c(Cl)c([N+](=O)[O-])nn1CC(=O)NC12CC3CC(CC(C3)C1)C2	SUMO Mot1 rescue 952 | Mot1 SUMO dose inactive
COc1ccc(S(=O)(=O)N2CCCCC2)cc1NC(=O)c1ccc(N2CCCC2=O)cc1	none (no result: AI-2 QS modul)
O=C(c1ccccn1)N1CCCC(N2CCN(c3cccc(C(F)(F)F)c3)CC2)C1 (stereo not given)	none
CC(C)Oc1ccc(S(=O)(=O)N2CCOCC2)cc1NC(=O)c1ccc(Cl)c(S(=O)(=O)N2CCOCC2)c1	none (no result: AI-2 QS modul, NTR1 agonist, NR3A LBD binder, SUMO Mot1 rescue, AHR act)
CS(=O)(=O)Nc1ccccc1C(=O)NCCSCc1ccccc1	SUMO Mot1 rescue 522.7 | Mot1 SUMO dose inactive
COc1ccc(S(=O)(=O)Nc2ccc(OCC(=O)O)cc2)c2ccccc12	none
O=C(CCC1CCCN(C(=O)Cc2cccc(F)c2)C1)N1CCN(c2ccccn2)CC1 (stereo not given)	SUMO Mot1 rescue 426.3 | Mot1 SUMO dose inactive
O=C(NCc1ccccc1)c1cccc(NC(=O)C2CCCC2)c1	none (no result: AI-2 QS modul, NTR1 agonist, SUMO Mot1 rescue, AHR act)
CN(CC(=O)Nc1ccccc1Sc1ccccc1)Cc1nc2ccccc2c(=O)[nH]1	SUMO Mot1 rescue 704.3 | Mot1 SUMO dose inactive
CCN(CC)c1ccc2c(C)c(CN3CCOCC3)c(=O)oc2c1	SUMO Mot1 rescue active | Mot1 SUMO dose inactive
CC1N=C(SCC(=O)c2ccc(F)cc2)N2C(C)N=C(SCC(=O)c3ccc(F)cc3)N12 (stereo not given)	none (no result: AI-2 QS modul, NTR1 agonist, NR3A LBD binder, SUMO Mot1 rescue, AHR act)
CCN(CCn1cccn1)C(=O)C1CCC(=O)N(CCc2cccc(F)c2)C1 (stereo not given)	SUMO Mot1 rescue 689 | Mot1 SUMO dose inactive
Cc1n[nH]c(=O)c2c(NC(=O)CSc3ccc(Br)cc3)oc(C)c12	none
C/C(=N\N=C(/N)SC1CC(=O)N(c2cccc(Cl)c2)C1=O)c1cccs1 (stereo not given)	SUMO Mot1 rescue 374 (no result: NR3A LBD binder) | Mot1 SUMO dose inactive
Cc1cc(Nc2nc3c(c(=O)n(C)c(=O)n3C)n2C)n(-c2ccc(Cl)cc2)n1	SUMO Mot1 rescue active | Mot1 SUMO dose inactive
N#CCCN(C(=O)COC(=O)c1ccc(S(=O)(=O)Nc2ccccc2)cc1)c1ccccc1	SUMO Mot1 rescue active | Mot1 SUMO dose inactive
CC(=O)Oc1c2occc2cc2ccc(=O)oc12	none
Cc1ccc(-c2csc(NC(CO)c3nc4ccccc4n3CCOCCO)n2)cc1 (stereo not given)	none
C/C(=N\NC(=O)c1cccc(N/N=C(\C)c2ccccc2)c1)c1ccccc1	none (no result: AI-2 QS modul, NTR1 agonist)
CCCN(C1CCS(=O)(=O)C1)S(=O)(=O)c1ccc2ccccc2c1 (stereo not given)	none (no result: AI-2 QS modul)
Cc1cccc(C)c1Nc1cn[nH]c1	none (no result: AI-2 QS modul, NTR1 agonist, NR3A LBD binder, SUMO Mot1 rescue, AHR act)
CCC(C)NC(=S)Nc1ccccc1 (stereo not given)	none (no result: SUMO Mot1 rescue, AHR act)
Oc1ccccc1CC=NC1CCCCC1	none (no result: AI-2 QS modul, NTR1 agonist, SUMO Mot1 rescue, AHR act)
